Assay results reported in ChEMBL document CHEMBL2218924, “A broad activity screen in support of a chemogenomic map for kinase signalling research and drug discovery” (Biochem J, 2013).

target: T1, AMP-activated protein kinase (AMPK) alpha-1/beta-1/gamma-1 (Homo sapiens) (UniProt P54619+Q9Y478+Q13131); details: at 1 µM
T1 sequence (P54619 whole entry): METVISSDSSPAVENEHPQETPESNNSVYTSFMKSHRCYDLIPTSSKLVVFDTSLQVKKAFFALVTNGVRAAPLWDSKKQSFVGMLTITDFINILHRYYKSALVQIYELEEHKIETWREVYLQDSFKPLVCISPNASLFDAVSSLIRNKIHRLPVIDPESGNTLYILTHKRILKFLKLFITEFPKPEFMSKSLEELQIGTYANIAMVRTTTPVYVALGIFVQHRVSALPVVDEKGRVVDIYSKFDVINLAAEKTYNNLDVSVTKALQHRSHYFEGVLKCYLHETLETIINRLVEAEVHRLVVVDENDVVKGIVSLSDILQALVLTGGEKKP
T1 sequence (Q13131 whole entry partner): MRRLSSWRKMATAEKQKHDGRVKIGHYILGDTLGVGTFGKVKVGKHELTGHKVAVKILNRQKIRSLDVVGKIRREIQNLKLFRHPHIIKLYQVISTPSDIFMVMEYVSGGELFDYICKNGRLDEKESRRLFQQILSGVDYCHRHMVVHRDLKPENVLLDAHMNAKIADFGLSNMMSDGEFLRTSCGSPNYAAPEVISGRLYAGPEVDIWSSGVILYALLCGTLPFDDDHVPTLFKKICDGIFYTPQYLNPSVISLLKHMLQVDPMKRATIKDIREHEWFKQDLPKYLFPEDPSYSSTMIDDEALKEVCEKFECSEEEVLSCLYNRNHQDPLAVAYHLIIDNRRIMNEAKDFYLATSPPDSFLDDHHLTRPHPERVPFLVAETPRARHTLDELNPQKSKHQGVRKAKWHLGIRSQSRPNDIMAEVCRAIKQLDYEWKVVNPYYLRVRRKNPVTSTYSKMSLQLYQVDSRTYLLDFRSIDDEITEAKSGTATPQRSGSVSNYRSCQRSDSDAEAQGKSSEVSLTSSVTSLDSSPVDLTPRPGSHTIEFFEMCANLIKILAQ
T1 sequence (Q9Y478 2-270 partner limits assumed): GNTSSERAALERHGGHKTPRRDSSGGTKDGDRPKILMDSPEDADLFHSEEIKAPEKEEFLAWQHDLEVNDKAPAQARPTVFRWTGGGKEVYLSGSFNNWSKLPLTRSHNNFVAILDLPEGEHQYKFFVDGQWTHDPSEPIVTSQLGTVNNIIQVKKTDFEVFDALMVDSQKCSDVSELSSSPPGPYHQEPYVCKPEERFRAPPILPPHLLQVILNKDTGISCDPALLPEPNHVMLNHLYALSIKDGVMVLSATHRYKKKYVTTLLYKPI

Row | SMILES | residual activity
1 | O=C1NC(=O)C(c2c[nH]c3ccccc23)=C1c1c[nH]c2ccccc12 | 72%
2 | CCN(CC)CCNC(=O)c1c(C)[nH]c(/C=C2\C(=O)Nc3ccc(Cl)cc32)c1C | 7%
3 | CC(C)c1nn(-c2c(Cl)cccc2Cl)c2nc(Cc3ccc(OCCO)cc3)[nH]c(=O)c12 | 93%
4 | Cn1sc(=O)n(Cc2ccccc2)c1=O | 83%
5 | O=C1Cc2c([nH]c3ccc([N+](=O)[O-])cc23)-c2ccccc2N1 | 48%
6 | O=C(CCCc1ccc(-c2ccccc2F)cc1)Nc1ccc(O)cc1 | 106%
7 | Cn1c2ccccc2c2c3c(c4c5ccccc5n(CCC#N)c4c21)CNC3=O | 22%

target: T1, AMP-activated protein kinase (AMPK) alpha-1/beta-1/gamma-1 (Homo sapiens); details: at 10 µM

Row | SMILES | residual activity
8 | O=C1C(Cl)=C(N2C(=O)CCC2=O)C(=O)c2ccccc21 | 91%
9 | O=C(Nc1ccc(Cl)cc1)c1ccccc1NCc1ccncc1 | 78%
10 | O=C(O)/C=C/c1cc(Br)c(Br)c(Br)c1Br | 56%
11 | Nc1n[nH]c2nc3ccccc3nc12 | 83%
12 | O=C(c1cc2cc(O)ccc2[nH]1)c1cc2cc(O)ccc2[nH]1 | 1%
13 | O=C(NC(NC(=S)Nc1ccc(F)c([N+](=O)[O-])c1)C(Cl)(Cl)Cl)C(c1ccccc1)c1ccccc1 (stereo not drawn) | 71%
14 | CCCC(=O)Oc1ccc2[nH]c(C(=O)c3cc4ccccc4[nH]3)cc2c1 | 81%
15 | NC(=O)Nc1sc(-c2ccc(F)cc2)cc1C(N)=O | 27%
16 | COc1cc2nccc(Oc3ccc(NC(=S)NC(=O)c4ccccc4C)cc3)c2cc1OC | 70%
17 | O=C1Cc2c([nH]c3ccc(Br)cc23)-c2ccccc2N1 | 44%
18 | O=C1Nc2ccc(Cl)cc2/C1=C/c1cc(Cl)c(O)c(Cl)c1 | 40%
19 | CC(C)(C)n1nc(Cc2cccc3ccccc23)c2c(N)ncnc21 | 72%
20 | COc1ccc(Cl)cc1NC(=O)Nc1cc(C)nc2ccccc12 | 78%
21 | O=c1cc(N2CCNCC2)oc2c(-c3ccccc3)cccc12 | 75%
22 | Nc1ncnc2c1c(-c1ccc(Oc3ccccc3)cc1)cn2C1CCCC1 | 61%
23 | O=C1NC(=O)c2c1c1c3ccccc3[nH]c1n1cncc21 | 34%
24 | O=c1cc(N2CCOCC2)oc2c1ccc1ccccc12 | 94%
25 | CN(C)S(=O)(=O)c1ccc2c(c1)/C(=C/c1cc3c([nH]1)CCCC3)C(=O)N2 | 29%
26 | CCOC(=O)c1c(C)[nH]c(/C=C2\C(=O)Nc3ccccc32)c1C | 65%
27 | O=C1NC(=O)C(c2c[nH]c3ccccc23)=C1c1c[nH]c2ccccc12 | 15%
28 | CCN(CC)CCNC(=O)c1c(C)[nH]c(/C=C2\C(=O)Nc3ccc(Cl)cc32)c1C | 3%
29 | CC(C)c1nn(-c2c(Cl)cccc2Cl)c2nc(Cc3ccc(OCCO)cc3)[nH]c(=O)c12 | 71%
30 | Cn1sc(=O)n(Cc2ccccc2)c1=O | 82%
31 | O=C1Cc2c([nH]c3ccc([N+](=O)[O-])cc23)-c2ccccc2N1 | 40%
32 | O=C(CCCc1ccc(-c2ccccc2F)cc1)Nc1ccc(O)cc1 | 89%
33 | Cn1c2ccccc2c2c3c(c4c5ccccc5n(CCC#N)c4c21)CNC3=O | 22%
